From the supplement of paper PMC10338343
± gives the standard deviation.

These sequences were tested on MILI (PIWIL2) piRISC loaded with L1MC piRNA (26 nt) (assay: pre-steady-state target cleavage rate (min^-1); guide: L1MC piRNA 5'p-UAACUAAAUACUAUGCAAGCUGUAGG; MIWI and MILI are mouse PIWI proteins and EfPiwi is from a freshwater sponge; tags in brackets are library labels; higher = faster piRNA-guided slicing of the target). Details: auxiliary factor: 500 nM mouse GTSF1.
How it was run: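 Sequencing of uncleaved targets, normalised to depth and to weakly complementary targets, was the readout of this Cleave-'n-Seq assay. A transcribed, DNA-blocked target RNA library (0.1 nM) was mixed with 1 nM active affinity-purified piRISC carrying one synthetic guide, with or without 500 nM GTSF1 partner protein, in HEPES–potassium acetate buffer at 33 °C for 0–8 or 0–960 min. Three trials were pooled, k3 was capped at 0.0001 min^-1, and a burst-and-steady-state fit gave the pre-steady-state cleavage rate.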

Row | Sequence | pre-steady-state target cleavage rate
1 | UCCUGCUACAGCUUGCAUUCUAUUUUCAAA | 0.0184 ± 0.0078
2 | UCCUGGAUGAGCUUGCAAAGUAUUUACAAA | 0.00757 ± 0.0048
3 | UCCUGCUACUGCUUGCAUAGUAUUUACUUA | 0.082 ± 0.014
4 | UCCUGGAAGUCCUUGCAUAGUAUUUUCAAA | 0.0197 ± 0.0079
5 | UCCUGCUACAGCUUGCAUAGAUUUUUCAAA | 0.0091 ± 0.0044
6 | UCCUGGAUGUCGUACCAUAGUAUUUAGUUA | 0.0168 ± 0.0047
7 | UCCUGGAUGUGCUUGCAUAGUAUUUAGAUA | 0.0576 ± 0.014
8 | UCCUGGAUGUCCUUGCAUACUAUUUACUUA | 0.0119 ± 0.0046
9 | UCCUGGAACAGCAUGCAUAGUAUUUACAAA | 0.182 ± 0.035
10 | UCCUGGAACAGCUUGCAUAGAAUUUAGAAA | 0.0206 ± 0.0083
11 | UCCUGGUACAGCUUGCAUAGUAUUGUAGUUA | 0.233 ± 0.055
12 | UCCUGGAUGUCCUUGCAUAGUAUUAGUUA | 0.0068 ± 0.004
13 | UCCUGGAUGUGCUUGCAAAGUAUUUAGAAA | 0.0118 ± 0.0048
14 | UCCUGGAUGUCGAACGUUAGUAUUUAGUA | < 0.0001
15 | UCCUGGAUCAGCUUGCAUAGUAUAUACUUA | 0.0182 ± 0.0062
16 | UCCUGGAUGUCCUUGCAUAGUAUUUACUAA | 0.0464 ± 0.011
17 | UCCUGGAUGUCGUAGCAUAGUAUUUAGAUA | 0.0132 ± 0.0048

Row | Sequence | pre-steady-state target cleavage rate
18 | UCCUGGAUGUCGAUGCAUUGUAUUUAGUUA | 0.0091 ± 0.0037
19 | UCCUGGAUGUCCUAGCAUAGUAUUUACUUA | 0.0287 ± 0.0091
20 | UCCUGGUAGUCCUUGCAUAGUAUUUUCAAA | 0.0125 ± 0.0059
21 | UCCUGGAUGUCGAAGCAUAGUAUUUAUUUA | 0.0073 ± 0.0034
22 | UCCUGGAUGUCCUUGCAUAGUAUUUUCUUA | 0.0376 ± 0.011
23 | UCCUGGAACAGCUUGCAUAGUAAUUUGUUA | 0.0687 ± 0.013
24 | UCCUGGAUGUGCUUGCAUAGUAAAUAGUUA | 0.0601 ± 0.012
25 | UCCUGGAUGUCGAUGCUUAGUAUAUAGUUA | 0.0304 ± 0.0073
26 | UCCUGCUACAGCAAGCAUAGUAUUUACAAA | 0.191 ± 0.055
27 | UCCUGGAUCAGCUUCCAUAGUAAUUAGUUA | 0.00494 ± 0.004
28 | UCCUGGAUGUCGAACCAUAGUUUUUUGUUA | < 0.0001
29 | UCCUGGUAGUGCUUGCAUAGUAUUUUCAAA | 0.00481 ± 0.0037
30 | UCCUGGAACAGCUUGCAUAGUAUUUAGUCUA | 0.055 ± 0.015
31 | UCCUGGAUGUGCUUGCAUAGUAUUUUCAAA | 0.00462 ± 0.0044
32 | UCCUGGAUCAGCUAGCAUAGUAUUUACUUA | 0.134 ± 0.018
33 | UCCUGGAUGUCCUUGCAAUAGUAUUUAGUUA | 0.00466 ± 0.0043
34 | UCCUGCUACACCUUGCAUAGUAUAUAGUUA | 0.18 ± 0.037
